Many of the other results were omitted from the sample, so hits are more common in it than they were.
AmpC no deterg – inhibitors of E. coli AmpC beta-lactamase without detergent; Potency, µM (series often up to 57.1 µM), hits mostly inhibitors; AID 485341; P00811; hit rate 0.52% among 330,000; AmpC nitrocefin hydrolysis, absorbance 480 nm, 0.0001% Triton; note: nearly all actives have a fitted effect of over 20% in size
Target sequence (P00811 whole entry, looked up): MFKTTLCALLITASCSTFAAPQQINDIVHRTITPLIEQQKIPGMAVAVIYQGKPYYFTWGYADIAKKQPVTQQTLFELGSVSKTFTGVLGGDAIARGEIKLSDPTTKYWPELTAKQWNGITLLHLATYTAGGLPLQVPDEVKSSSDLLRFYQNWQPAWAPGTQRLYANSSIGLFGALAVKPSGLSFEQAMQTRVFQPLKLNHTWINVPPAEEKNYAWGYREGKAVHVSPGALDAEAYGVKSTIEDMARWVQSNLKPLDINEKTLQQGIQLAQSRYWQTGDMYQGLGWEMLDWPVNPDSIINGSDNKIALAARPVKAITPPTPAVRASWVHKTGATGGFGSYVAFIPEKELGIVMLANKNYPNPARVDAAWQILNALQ
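AmpC (5.3 nM in the dispensed reagent) in 20 mM phosphate pH 7.0 with 0.01% (detergent screen) or 0.0001% Triton X-100 was preincubated with compounds for 15 min at room temperature. Nitrocefin was then added from an 800 uM solution, and hydrolysis was followed at 480 nm.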
AMA1 RON2 block – inhibitors of Plasmodium falciparum AMA1-RON2 interaction; AlphaScreen AMA1-biotinylated RON2 peptide binding; Potency, µM (doses to about 58.2 µM), hits mostly inhibitors; hit rate 0.2% among 360,000; AID 720542; note: nearly all actives have a fitted effect of over 45% in size
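AMA1 (3D7) with his tag at 25 nM final met compounds first, then biotinylated RON2 peptide at 25 nM; detection used donor plus acceptor beads, 10 µg/mL apiece, read by AlphaScreen after 30 min at room temperature.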
SARS PLpro yeast – inhibitors of SARS-CoV papain-like protease in yeast | S. cerevisiae expressing SARS-CoV PLpro, growth rescue | Potency, µM (top dose mostly 32.9 µM), hits mostly activators | hit rate 0.19% among 330,000; calls by dose curve; note: nearly all actives have a fitted effect of over 55% in size
AmpC inh detg – inhibitors of E. coli AmpC beta-lactamase with detergent. P00811. AmpC hydrolysis of nitrocefin, absorbance 480 nm, 0.01% Triton. Potency, µM (series often up to 114 µM), hits mostly inhibitors. hit rate 0.041% among 370,000. AID 485294; note: nearly all actives have a fitted effect of over 25% in size
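AmpC (5.3 nM in the dispensed reagent) in 20 mM phosphate pH 7.0 with 0.01% (detergent screen) or 0.0001% Triton X-100 was preincubated with compounds for 15 min at room temperature. Nitrocefin was then added from an 800 uM solution, and hydrolysis was followed at 480 nm.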
CHX counter – counter-screen for Shiga toxin inhibitors: cycloheximide protein synthesis inhibition; cell reporter, cycloheximide protein synthesis inhibition counterscreen; max response, %; hit rate 12% among 300,000; in the data active = max response mostly above about 13%, no sharp cut-off; inactive = mostly below about 14%; note: read at 38.3 µM for the half of the compounds with a filed dose
Shiga toxin inh – blocks Shiga toxin action in Vero cells. hit rate 9.2% among 290,000. inhibition, % at 38.7 µM. Vero cells, Shiga toxin protein synthesis inhibition reporter. AID 2315; in the data active = inhibition mostly above about 28%, no sharp cut-off; inactive = mostly below about 43%
A number is an active result; - = inactive; ? = inconclusive; . = no result shown; + = active, no number; [ ] = dose if it differs, or a comment. Unless noted, calls come from the whole dose curve; as a rule, active = well fitted curve in the direction sought with a large enough effect; inconclusive = small, poorly fitted or top-dose-only effect, or another doubt; inactive = no such curve, though single readings can be large; an effect the other way counts as inactive or inconclusive.

SMILES	AmpC no deterg	AMA1 RON2 block	SARS PLpro yeast	AmpC inh detg	CHX counter	Shiga toxin inh
Cc1ccc(C(=O)Nc2nc3c(s2)CCCC3)o1	-	-	-	-	-	-
CCc1nc2ccc(N3CCN(C)CC3)cc2nc1CC	-	-	-	?	25	-
CC(NC(=O)C1CCN(S(=O)(=O)c2cccc3nonc23)CC1)c1ccccc1 (centres undefined)	-	-	-	-	-	-
C/C(=N/Nc1ccc(C(=O)O)cc1)c1ccc2c(c1)Nc1ccccc1S2	.	-	.	.	.	.
COc1ccccc1C(=O)Nc1c(C(=O)N2CCN(c3ccc(F)cc3)CC2)oc2ccccc12	.	.	.	-	.	.
O=C(N/N=C/c1ccc2c(c1)OCO2)c1ccc2c(c1)OCCO2	-	-	-	-	55	64
COC(=O)N1C(=O)[C@](CC(C)C)(c2ccccc2)N1C(=O)OC	-	-	-	-	15	-
O=C(N/N=C/c1cc2c(cc1Cl)OCO2)c1ccncc1	-	-	-	-	-	-
Cc1ccc(-c2nn(-c3ccccc3)cc2/C=C/C(=O)Nc2nccs2)cc1	-	-[11.6 µM]	-	-	-	-
CCC/C(=N\NC(=O)c1ccc(CSc2nncn2C)cc1)c1ccccc1	-	-[11.6 µM]	?	-	-	-
CC(C)Cn1c(N)c(C(=O)COC(=O)c2ccc3c(c2)OCCO3)c(=O)n(C)c1=O	-	-	-	-	-	-
Cc1ccc(OCc2nnc(SCC(N)=O)n2N)cc1	-	-	-	-	-	-
Cc1ccc(/C=N/NC(=O)Cc2ccc(O)cc2)s1	-	-	-	-	27	-
CCOc1ccc(NC(=O)C2CCN(S(=O)(=O)c3ccc4c(c3)CC(C)N4C(C)=O)CC2)cc1 (centres undefined)	-	-	-	-	-	-
Fc1ccc(NC(=S)Nc2ccc3nccnc3c2)cc1	-	-	-	-	38	-
CCOc1ccc(N=C(/C(C(=O)C(=O)N2CCOCC2)=C(/O)c2ccccc2)c2ccccc2)cc1	-	-	-	-	47	62
CC(C)Sc1nnc([C@@H](N)Cc2ccccc2)o1	-	-	-	-	42.6	-
Cc1ccc2cc3cc(C(=O)N4CCN(C(=O)c5ccco5)CC4)sc3nc2c1	-	-	-	-	19	-
CCOc1c(OC(C)=O)ccc(/C=C/c2ccc3cccc(OC(C)=O)c3n2)c1[N+](=O)[O-]	-	-	-	-	43	+
Cc1cc(C)c(C#N)c(SCc2ccc(F)cc2)n1	-	-	-	-	-	-
CSc1nc2ccc(NC(=O)c3ccc(F)c(F)c3)cc2s1	-[11.4 µM]	-	-	-	39	41
O=C(Nc1ccc2c(c1)C(=O)NC2=O)c1ccc2ncsc2c1	-	-	-	-	22.2	92.5
CC1(C)CC(=O)c2sc(NC(=O)C(C)(C)C)nc2C1	-	-	-	-	40.2	92.1
CC1=CC(C)=Nc2ccccc2N1	-	-	-	-	45	62
CSc1nc2ccc(NC(=O)c3ccc(=O)n(C)n3)cc2s1	-	-	-	-	19	42
SMILES	AmpC no deterg	AMA1 RON2 block	SARS PLpro yeast	AmpC inh detg	CHX counter	Shiga toxin inh
COc1ccc(-c2nnc(SCC(=O)NC(=O)NCc3ccccc3)o2)cc1	-	-	-	-	-	-
CCOC(=O)C1(CCOc2ccccc2)CCN(CC2CC2)CC1	-	-	-	-	-	-
OC1CCNC(=S)N1c1ccccc1 (centres undefined)	-	-	-	-	-	-
COC(=O)c1ccc(N)c(N=CC2=C(O)CC(C)(C)CC2=O)c1	-	-	-	?	50	19
CC(C)(C)NC(=O)/C=C/c1cccc(C(F)(F)F)c1	-	-	-	-	14.3	-
Cc1nc2c(cnn2-c2ccccc2)c(=O)n1/N=C/c1ccccc1	-	-	-	-	-	-
OC1(c2ccc(F)cc2)CCN(Cc2nnnn2Cc2cccs2)CC1	-	?	-	-	-	-
N=c1oc2ccccc2cc1C(=O)Nc1cccc(F)c1	-	-	-	-	40.7	73.2
COc1cc(C(=O)OC(C)C(=O)NC2CCCCC2C)c([N+](=O)[O-])cc1OC (centres undefined)	-	-	-	-	.	.
COc1cc(CNCc2ccccn2)ccc1OCc1ccccc1Cl	-	-	-	?	13.4	-
Cc1cccc(-n2ncc3c(N4CCCC(C)C4)ncnc32)c1 (centres undefined)	.	.	.	-	.	.
Cc1cc(C)n(CC(=O)N/N=C/c2c[nH]c3ccccc23)n1	-	-	-	-	-	-
COc1cc(CN=C(C)c2c(O)n(C)c(=O)n(C)c2=O)cc(OC)c1	-	-	-	-	-	-
O=C(NNC(=S)NC(=O)c1cccnc1)c1ccc(F)cc1	-	-	-	-	28	39
CC(=O)NC(CC(=O)OCC(=O)N1c2ccccc2NC(=O)C1(C)C)c1ccccc1 (centres undefined)	-	-	-	-	.	.
CCN(CC)S(=O)(=O)c1ccc(O)c(C(=O)OCC(=O)Nc2ccc(OC(F)(F)F)cc2)c1	-	-	-	-	-	-
O=C(N/N=C/C(Cl)=C\c1ccccc1)c1cccs1	-	-	-	-	51	81
COc1ccc(-c2csc3nc(C)nc(N4CCCCC4)c23)cc1OC	-	-	-	?	-	-
CCCOc1cccc(-c2nc3ccccc3c(=O)o2)c1	-	-	-	-	50.9	79.3
CC(C(N)=O)N1c2cccc3cccc(c23)S1(=O)=O (centres undefined)	-[2.29 µM]	-	-	-	-	-
COc1cccc(-c2nnc(N)o2)c1	-	-	-	-	10.1	-
O=C(NNC(=O)c1cccs1)c1ccccn1	.	-	.	.	.	.
C=CCNC(=O)c1cc2c(=O)c3ccccc3oc2nc1C	-	-	-	-	-	-
Cc1c(Cl)cccc1NC(=O)NCc1ccncc1	-	-	-	-	-	-
Cc1ccc(C(=O)O)cc1NC(=O)Nc1ccc2c(c1)OCO2	-	-	-	-	19.7	72.6
SMILES	AmpC no deterg	AMA1 RON2 block	SARS PLpro yeast	AmpC inh detg	CHX counter	Shiga toxin inh
CSc1ncccc1C(=O)Nc1cc(C)ccn1	-	-	-	-	11	-
O=C(c1ccc(-c2ccc([N+](=O)[O-])cc2)o1)N1CCCCC1	-	-	-	-	43	93
Cc1ccccc1NC(=O)CN1C(=O)NC2(CCc3ccccc32)C1=O (centres undefined)	-	-	-	?	.	.
Cc1ccc(NC(=O)c2ccnc(C(C)(C)C)c2)cc1	-	-	-	?	16.5	70.8
Cc1ccc(NC(=S)NC(=O)C2CCCC2)cc1C	3.2µM	-	-	-	50	91
CC(C)Nc1nc2c(c(=O)n(C)c(=O)n2C)n1C	-	-	-	-	-	-
O=C(N/N=C\c1ccccn1)c1ccccc1O	-	-	-	-	33	120
O=C(O)c1ccc(/C=N/N2CCN(c3ccccc3)CC2)cc1	-	-	-	?	33.6	87.7
NC(=O)C1CCN(S(=O)(=O)c2cccc(C(=O)O)c2)CC1	-	-	-	-	-	-
Cn1nnnc1SCc1ccc(CSc2nnnn2C)cc1	-	-	-	-	-	-
